Screening results as filed in PubChem.
Sampled rows, rich in hits. Any-hit rate of the full collection: about 1.4%.
pCIP destab = compounds decreasing mouse p/CIP protein stability; actives 0.01% (n = 290,000); decrease of EGFP signal, % at 10 µM; F442A p/CIP-EGFP cells, EGFP fluorescence, 16 h;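 active = EGFP signal decrease of at least 30% at 10 µM or well 3 SD below plate mean, unless failing retest; inactive = the rest, including hits failing retest or dose response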
CR mimetic SO = caloric restriction mimetics inhibiting age-related superoxide in yeast; S. cerevisiae aged cells, superoxide DHE fluorescence; active compounds read low; superoxide response (% of plate mean), % at 10 µM; actives 0.18% (n = 330,000); AID 2690;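 active = superoxide response under a set limit, about three screen SD below normal, cut at about 65% in these data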;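 also: yeast aged for seven days with compound at 30 °C before DHE staining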
MIN6 prolif = MIN6 beta-cell proliferation induction. MIN6 cells proliferation, ATPlite luminescence, 48 h; cells starved in 0.2% serum; 100% = growth in 10% serum. proliferation, % at 10 µM. actives 0.29% (n = 330,000);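 active = compounds whose signal lies at least 3.5 SD above the mean of all wells on their plate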
HSV augment = increases HSV replication in cells; HSV replication augmentation in cells, fold increase; AID 1956; maximum fold increase; actives 0.005% (n = 220,000); in the data active = maximum fold increase above about 1.5; tested in PC3 cells
V-ATPase pHluor = yeast V-ATPase proton transport regulation by pHLuorin | AID 504577 | actives 0.37% (n = 350,000) | response, % at 10 µM | S. cerevisiae, pHLuorin cytosolic pH fluorescence; in the data active = response mostly above about 7.3%, no sharp cut-off; inactive = mostly below about 5.4%; also: actives read high
H9c2 protect = myocardial damage modulation in H9c2 cells. H9c2 cardiomyocytes, H2O2 injury protection, ATPLite, 2 h. protection from H2O2 cell death, % at 20 µM. actives 0.63% (n = 360,000);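 active = compounds giving at least 50% protection of heart cells from peroxide-induced death in the single-dose screen, raw or plate-pattern-corrected value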
Each line names hits and unclear results; the compound was inactive in the other large screens.

Cc1c(O)ccc2c3c(c(=O)oc12)CCC(C)C3 (configuration not stated)	H9c2 protect 51.9
CCN(CCO)c1ncnc2c1sc1nc(C(C)C)c3c(c12)CC(C)(C)OC3	H9c2 protect 59.8
O=C(Nc1ccc2c(c1)[nH]c(=O)c1ccccc12)C(F)(F)F	H9c2 protect 64.3 (no result: pCIP destab, CR mimetic SO, MIN6 prolif, HSV augment)
CCOc1ccccc1C(=O)N(Cc1sccc1C)C1CCS(=O)(=O)C1 (configuration not stated)	none (no result: HSV augment)
COc1ccc(Br)cc1C(=O)Nc1cccc(NC(=O)c2ccco2)c1	H9c2 protect 63.6
CSc1nc2ncc3c(n2n1)CC1c2ccccc2CCN1C3=O (configuration not stated)	H9c2 protect 58.9
C=CCNc1sc(C(=O)c2ccc(C)cc2)c(N)c1C#N	none
Cc1cc(CN(C)C(=O)CC2C(=O)NCCN2Cc2ccc(-c3ccccc3)cc2)on1 (configuration not stated)	none (no result: HSV augment)
COc1cccc(NC(=O)CN(C)C(=O)Cc2n[nH]c(=O)c3ccccc23)c1	H9c2 protect 79.1 (no result: pCIP destab, HSV augment)
Cc1[nH]n2c(=O)c3c(nc2c1-c1ccc(Cl)cc1)CCC3	H9c2 protect 54.5
CC1=C/C(=N\OS(=O)(=O)c2ccccc2)C(C(C)C)=CC1=O	V-ATPase pHluor 29.9 (no result: MIN6 prolif, HSV augment)
O=C(NCCn1cccn1)C1CCC(=O)N(CCc2ccccc2)C1 (configuration not stated)	none (no result: HSV augment)
O=C(NCCC1=CCCCC1)C1CCCN(S(=O)(=O)c2cccnc2)C1 (configuration not stated)	none
Cc1oc(C(=O)O)cc1COc1ccc2c3c(c(=O)oc2c1C)CCC3	none
C=CC(C)(C)c1cc2cc3ccoc3cc2oc1=O	none
COCc1c(C(=O)Nc2ccc3nc(N4CCOCC4)sc3c2)oc2ccccc12	H9c2 protect 64 (no result: pCIP destab, HSV augment)
O=S(=O)(NCc1ccccc1)c1ccccc1NCCc1ccccc1	CR mimetic SO 51.7 (no result: pCIP destab, MIN6 prolif, HSV augment)
COc1ccc(/C=N/NC(=O)c2cccnc2)cc1CSc1nc2ccccc2s1	H9c2 protect 57.5
COc1ccc(CCNC(=O)CCc2nc3ccccc3[nH]2)cc1OC	V-ATPase pHluor 14.3
CCN(CC)C(=O)CSc1nc2ccccc2c(=O)[nH]1	H9c2 protect 65
CCC(C(=O)OCC(=O)N(CC)c1c(N)n(Cc2ccccc2)c(=O)[nH]c1=O)c1ccccc1 (configuration not stated)	none (no result: pCIP destab, HSV augment)
O=C(COC(=O)c1ccccc1C(=O)OCC(=O)NCCc1c[nH]c2ccccc12)NCCc1c[nH]c2ccccc12	H9c2 protect 62 (no result: pCIP destab, HSV augment)
COc1ccc(NS(=O)(=O)c2ccc3c(c2)CCC(=O)N3)c(OC)c1	V-ATPase pHluor 19
CC1=C(C(=O)N2CCOCC2)CC(CC(=O)NCc2cccc3ccccc23)C(=O)N1Cc1ccc(C(C)(C)C)cc1 (configuration not stated)	none (no result: pCIP destab, CR mimetic SO, MIN6 prolif, HSV augment, V-ATPase pHluor)
Nc1cc2[nH]c(=O)c3ccccc3c2cc1Br	H9c2 protect 62 (no result: pCIP destab, CR mimetic SO, MIN6 prolif, HSV augment)
N#Cc1cnn2c3c(cnc12)C(=O)N1CCc2ccccc2C1C3 (configuration not stated)	none
CCN(CC)C(=O)CSc1nnc(COc2ccccc2)n1N	none
CCC1=NNc2cccc3c(OC)ccc1c23	CR mimetic SO 55 (no result: V-ATPase pHluor, H9c2 protect)
NC(=O)COC(=O)CC12CC3CC(CC(Br)(C3)C1)C2	none
COc1ccc(C(=O)N2CCN(Cc3nc(CC4CC4)no3)CC2)cc1	none
CN1CCc2cc(O)c(O)cc2C(c2ccccc2)C1 (configuration not stated)	H9c2 protect 54.3 (no result: pCIP destab, HSV augment)
COc1ccc(-c2nn(-c3ccccc3)cc2C(=O)Nc2nccs2)cc1	H9c2 protect 59.0
Cc1cc(C)cc(NC(=S)N2CCC(NC(=O)C3CC3)CC2)c1	V-ATPase pHluor 14.9 (no result: HSV augment)
Cc1ccc(NC(=O)C2CCN(S(C)(=O)=O)CC2)cc1Cl	none (no result: HSV augment)
NC(=O)c1nsc(C(=O)N(c2cccc(O)c2)C(C(=O)NC2CCCC2)c2ccc(Cl)cc2)c1N (configuration not stated)	none (no result: HSV augment)
C/C(N)=C(/C#N)C(=O)CSc1nc(-c2ccccc2)c(-c2ccccc2)o1	none (no result: HSV augment)
O=c1c(NCCc2ccc(Cl)cc2)c(-c2ccccc2)c1=O	none (no result: HSV augment)
Cc1ccccc1-n1c(=O)/c(=C\c2ccco2)s/c1=C(/C#N)C(=O)Nc1ccccc1	H9c2 protect 71.4
CCOC(=O)Cc1csc(NC(=O)C(NC(=O)C2CCCCC2)C(C)C)n1 (configuration not stated)	none
CCOC(=O)C(C)Oc1ccc(C2NC(=O)NC(C)=C2C(C)=O)cc1Br (configuration not stated)	H9c2 protect 55.2
COc1ccc(N=Cc2cc(Cl)ccc2O)cc1Cl	H9c2 protect 71.9
COC(=O)COc1ccc(S(=O)(=O)NC2CCCCCC2)cc1	none (no result: HSV augment)
Cc1cccn2c(CNCCc3ccco3)c(C(=O)N3CCOCC3)nc12	none (no result: CR mimetic SO, HSV augment)
CCN1CCN(C(=O)CCc2nc3ccccc3c(=O)[nH]2)CC1	none
CCCC1NC(C(=O)O)Cc2c1[nH]c1ccccc21 (configuration not stated)	none (no result: HSV augment)
COCCCN(Cc1ccco1)C(=O)Cn1ncc2c([nH]c3ccccc32)c1=O	H9c2 protect 60 (no result: HSV augment)
CCc1ccc(C(=O)CSc2nc3ccccc3c(=O)[nH]2)cc1	none
O=C(Nc1ccccc1Cl)c1ccc2nccnc2c1	none (no result: HSV augment)
CC(=O)c1ccc(COC(=O)c2cc3ccccc3oc2=O)cc1	none (no result: HSV augment)
COc1ccc(C(=O)NCCc2nnc(SCC(=O)Nc3ccccc3F)n2C)cc1	none
O=C1NC2=C(C(=O)CCC2)C(c2ccc3ncccc3c2)N1 (configuration not stated)	none
O=C(N/N=C/c1cc(Br)cc(Br)c1O)c1cccc(N2CCCC2=O)c1	H9c2 protect 52.2
COc1cc(F)ccc1-c1csc(C(NC(C)=O)c2ccc(F)c(F)c2)n1 (configuration not stated)	none (no result: pCIP destab, CR mimetic SO, MIN6 prolif, HSV augment, V-ATPase pHluor)
O=S1(=O)CCOC[C@H](c2ccccc2)N1Cc1ccccc1	none (no result: HSV augment)
CN(C)C(CNC(=S)Nc1ccc(Cl)cc1)c1cccnc1 (configuration not stated)	none
CCOC(=O)C1=C(CC)Nc2ccccc2N=C1NC(=O)c1ccc(S(=O)(=O)N(C)C)cc1	H9c2 protect 81.2
CCCCOc1ccc(C(=O)NCC(=O)N(C)Cc2nc3ccccc3c(=O)[nH]2)cc1	H9c2 protect 54.2 (no result: pCIP destab, HSV augment)
O=C(CC1CCCC1)N1CCN(S(=O)(=O)c2cccc(Br)c2)CC1	none (no result: pCIP destab, CR mimetic SO, MIN6 prolif, HSV augment)
Clc1ccc(C(c2nnnn2CCc2ccccc2)N2CCSCC2)cc1 (configuration not stated)	none
Cn1c(-n2c(CCCN3C(=O)c4ccccc4C3=O)nc3ccccc3c2=O)nc2ccccc21	H9c2 protect 101.3
CCOCc1c(C(=O)NC2=Nc3ccccc3NC(CC)=C2C(=O)OCC)oc2ccccc12	H9c2 protect 67.6
COc1cc(/C=C2/C(=O)NN(c3ccc(Cl)cc3)C2=O)cc(Br)c1O	none (no result: HSV augment)
CC(=O)Nc1cc(-c2ccc(C(=O)NC3CC3)cc2)cn2c(-c3cccc(C(C)=O)c3)cnc12	H9c2 protect 50.4 (no result: pCIP destab, CR mimetic SO, MIN6 prolif, HSV augment, V-ATPase pHluor)
Cc1ccc(C(O)c2ncc(-c3ccc(C(F)(F)F)cc3)[nH]2)cc1F (configuration not stated)	none (no result: pCIP destab, CR mimetic SO, MIN6 prolif, HSV augment, V-ATPase pHluor)
Cc1cc2ccccc2c(=O)[nH]1	H9c2 protect 57.1
CCOc1ccc(C(C(=O)NC2CCCC2)N(C(=O)c2snc(C(N)=O)c2N)c2cccc(O)c2)cc1 (configuration not stated)	H9c2 protect 81.4 (no result: HSV augment)
COc1ccccc1N1CCN(C(=O)CN(C)S(=O)(=O)c2cc(C)ccc2OC)CC1	none
CN(C(=O)c1cccc(NC(=O)Cc2ccc(NC(=O)C3CCCN(S(=O)(=O)c4cccc([N+](=O)[O-])c4)C3)cc2)c1)C1CCC1 (configuration not stated)	none (no result: pCIP destab, CR mimetic SO, MIN6 prolif, HSV augment)
